Data reported in PubChem BioAssay AID709 (SRMLSC, 2007).
The campaign covered roughly 65,000 compounds. About 3,600 (5.5%) were called active. The sample as a whole holds a higher share of actives than the screen did. A number with no mark means an inactive call.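 The calls were made as follows: active = at 10 µM, mean starting fluorescence two-fold or more over control wells; inactive = the rest.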

Assay: intrinsic fluorescence of library compounds, ex339/em460 – biochemical, MLSMR library, data from DPM-DC assay, artefact control, profiling panel (AID 709);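 also: signal is the first read of a kinetic run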
Conditions: compound autofluorescence, ex339/em460 nm, NADH buffer; at 10 µM; active compounds read high; 1 = no-compound wells, NADH background

Row | SMILES | fluorescence fold increase
1 | CCCS(=O)(=O)N1CCC(C(=O)NCCc2ccc(OC)c(OC)c2)CC1 | 1.09
2 | Fc1ccc(-c2nnc3sc(-c4ccc5c(c4)OCO5)nn23)cc1 | 2.05 (active)
3 | N#CCSc1nc2ccccc2c(=O)n1-c1ccccc1 | 1.11
4 | O=C(Nc1ccccc1N1CCN(C(=O)c2ccccc2)CC1)c1ccc2c(c1)OCO2 | 1.1
5 | Cc1nc2c(-c3ccccc3)c(C)[nH]n2c(=O)c1Cl | 2.16 (active)
6 | CCOC(=O)c1cnc(-n2nc(C)cc2C)nc1-n1nc(C)cc1C | 1.13
7 | CCOC(=O)N1CCN(C(=O)c2n[nH]c(=O)c3ccccc23)CC1 | 1.04
8 | CC(=NCC1CCCO1)c1c(O)[nH]c(=O)[nH]c1=O (stereo not given) | 1.14
9 | CN(C)CCCNc1c2c(c(C#N)c3nc4ccccc4n13)CCC2 | 2.1 (active)
10 | COC(=O)C(C)Sc1ccc2nnc(-c3cccc(F)c3)n2n1 (stereo not given) | 2.06 (active)
11 | COC(=O)c1c(NC(=O)c2cccs2)sc2c1CCCC2 | 2.23 (active)
12 | Cc1ccc(OCCCC(=O)N2CCOCC2)c(C)c1 | 1.13
13 | O=P(O)(CP(=O)(c1ccccc1)c1ccccc1)c1ccccc1 | 1.13
14 | Cc1nc(NCc2ccccc2)c(C(N)=O)c2c1COC(C)(C)C2 | 1.89
15 | COCCCn1c(CCC(=O)O)ccc1-c1ccc(F)cc1 | 3.84 (active)
16 | Cc1ccc2cc(C#N)c(SCC(=O)NCC3CCCO3)nc2c1C (stereo not given) | 1.14
17 | C=CCNC(=O)c1ccc(C)c(Br)c1 | 1.08
18 | Cc1c(C(=O)OCC(=O)N(CCC#N)c2ccccc2)oc2c1ccc1ccccc12 | 2.16 (active)
19 | Cc1coc2c(O)cc3c(c12)OC1(N2CCCCC2)C(=O)NCCCC31 (stereo not given) | 1.1
20 | COc1ccc(CCn2c(=N)c(C(=O)NCc3ccco3)cc3c(=O)n4cccc(C)c4nc32)cc1 | 1.64
21 | CC(=O)Oc1ccc2c(C)c(CC(C)O)c(=O)oc2c1 (stereo not given) | 3.67 (active)
22 | COc1ccc(-n2c(C)cc(C(=O)CSc3nnc(-c4cccs4)o3)c2C)cc1 | 1.07
23 | CCOc1ccccc1-n1c(SCC(=O)NCc2ccco2)nnc1-c1ccncc1 | 1.07
24 | COc1cc(NC(=O)N2CCOCC2)cc(OC)c1 | 1.07

Row | SMILES | fluorescence fold increase
25 | COc1ccc(OC)c(CN2C(=O)CCC2(C)C(=O)NC2CCCCCC2)c1 (stereo not given) | 1.09
26 | CCOc1cc(C(=S)N2CCOCC2)ccc1O | 1.04
27 | COC(=O)c1ccc(Oc2nc(Nc3ccc(F)cc3)nc(N3CCCC3)n2)cc1 | 1.09
28 | CCOC(=O)N1CCN(C(=O)CN(C2CCCCC2)S(C)(=O)=O)CC1 | 1.07
29 | O=C(c1c(Cl)nc2sccn12)N1CCCc2ccccc21 | 1
30 | CN1CCN(CCCNC(=O)c2cc3c(=O)oc4ccccc4c3s2)CC1 | 1.53
31 | COc1ccccc1-n1c(CNC(=O)c2ccccc2)nnc1SCC(=O)Nc1nnc(C)s1 | 1.12
32 | Cc1ccc(C(=O)Nc2ccc3c(c2)OCO3)cc1S(=O)(=O)N1CCCCC1 | 1.08
33 | O=C(O)Cc1ccc(NC(=O)C2CCCCC2C(=O)O)cc1 (stereo not given) | 1.09
34 | COc1ccc(-c2c3c(=O)n(C)c(=O)n(C)c3cn2-c2cccc(OC)c2)cc1 | 1.94
35 | c1ccc(CSc2nnc(-c3ccco3)n2Cc2ccccc2)cc1 | 1.15
36 | O=S(=O)(NCc1ccc2c(c1)OCO2)c1cccc2nsnc12 | 1.04
37 | CC(C)(O)C#Cc1ccc(C(=O)N2CCC(C(N)=O)(N3CCCCC3)CC2)cc1 | 1.1
38 | Cc1ccc(OCC(=O)Nc2ccc(-c3nc4ncccc4o3)cc2)cc1 | 3.7 (active)
39 | Cn1c(-c2ccco2)nc2cc3ccccc3cc21 | 4.72 (active)
40 | CCC(CC)c1nnc(NS(=O)(=O)Cc2ccccc2)s1 | 1.09
41 | C1=C(CCNc2ncnc3c2cnn3-c2ccccc2)CCCC1 | 1.05
42 | Cc1ccc2oc(=O)c3cnn(CC(=O)N4CCN(c5ccccn5)CC4)c3c2c1 | 1.1
43 | C/C(O)=C\c1nc(=O)c2c(C)cc(C)nc2n1-c1ccccc1 | 1.08
44 | O=C(O)C1CCN1C1CCCCC1 (stereo not given) | 0.88
45 | Nc1cc(=O)nc(SCc2ccccc2)n1Cc1ccco1 | 1.05
46 | Cc1nc(NCCN)c(C#N)c2c1COC(C)(C)C2 | 1.92
47 | Fc1ccccc1CCNc1nnnn1-c1ccccc1 | 1.11
48 | CCc1ccc(NC(=O)CSc2nc3ccccc3c(=O)n2CCN2CCOCC2)cc1 | 1.09

Row | SMILES | fluorescence fold increase
49 | CCn1nc(C(=O)OCC(=O)N2c3ccccc3CC2C)c2ccccc2c1=O (stereo not given) | 1.05
50 | COc1ccc(OC)c(C(=O)CSc2nnc(-c3cccs3)o2)c1 | 3.64 (active)
51 | CCOC(=O)c1cn(CC(=O)Nc2ccc(C(C)C)cc2)nn1 | 1.16
52 | CC(C)NS(=O)(=O)c1ccc(NC(=O)c2cccnc2)cc1 | 1.03
53 | CCOc1ccc(S(=O)(=O)n2ccnc2)c2ccccc12 | 1.04
54 | O=C1CCCC2=C1C(c1cccs1)n1nc(SCc3ccccc3)nc1N2 (stereo not given) | 2.52 (active)
55 | c1ccc(-c2cn3cccnc3n2)cc1 | 2.51 (active)
56 | Cc1nn(-c2ccccc2)c2c1C(=O)NC(=O)C(C)(C)C2 | 1.03
57 | Cc1occc1C(=O)Nc1nnc(-c2ccncc2)s1 | 2.2 (active)
58 | O.O.O.O=S(=O)([O-])OC[C@H]1O[C@@H](O[C@]2(COS(=O)(=O)[O-])O[C@H](OS(=O)(=O)[O-])[C@@H](OS(=O)(=O)[O-])[C@@H]2OS(=O)(=O)[O-])[C@H](OS(=O)(=O)[O-])[C@@H](OS(=O)(=O)[O-])[C@@H]1OS(=O)(=O)[O-].[Al] | 1.14
59 | COc1ccc(C2C3=C(OC(C)=O)c4ccccc4C3=Nc3c2c(=O)n(C)c(=O)n3C)cc1 (stereo not given) | 1.09
60 | C=C(C)Cn1c(SCC(=O)NCc2ccco2)nc2sc3c(c2c1=O)CCC3 | 1.09
61 | COc1cc(C2C(C#N)=C(N)Oc3n[nH]c(-c4ccccn4)c32)cc(OC)c1OC (stereo not given) | 1.09
62 | Cn1nnc2cc(C(=O)NCCC3=CCCCC3)ccc21 | 1.03
63 | Cc1ccc(Oc2nc3ccccc3n3c(C)nnc23)cc1 | 1.08
64 | COc1ccccc1Nc1ncnc2c1oc1ccccc12 | 1.7
65 | CN1C(=O)c2ccc(NC(=O)c3c(F)c(F)c(F)c(F)c3F)cc2C1=O | 2.11 (active)
66 | CCCCC(=O)N1CC2(C)CN(C(=O)CCCC)CC(C)(C1)C2=O | 1.09
67 | COc1cc(OC)c(NC(=O)c2ccc(Br)o2)cc1Cl | 1.09
68 | COc1ccc(-c2nc(-c3ccccc3)no2)c(OC)c1 | 1.12
69 | CC(=O)Oc1cc2c(C(=O)NCCN3CCOCC3)c(C)oc2c2ccccc12 | 1.19
70 | COc1cc(-n2c(C)nc3cc(C(=O)NCc4ccco4)ccc32)cc(OC)c1OC | 1.09
71 | COC(=O)C(CC(=O)Nc1cc(C)ccc1C)Nc1ccccc1OC (stereo not given) | 1.02
72 | CCOC(=O)c1csc(NC(=O)c2ccc(S(=O)(=O)N3CCCC3)cc2)n1 | 2.49 (active)

Row | SMILES | fluorescence fold increase
73 | COc1ccccc1N1CCN(C(=O)c2cc3c(-c4ccc(Cl)cc4)nn(C)c3s2)CC1 | 1.07
74 | CCCc1nc2ccccc2c(C(=O)OCc2nnc(-c3cc(OC)c(OC)c(OC)c3)o2)c1CC | 1.12
75 | CCCS(=O)(=O)N1CCCC(C(=O)N2CCN(c3ccccc3)CC2)C1 (stereo not given) | 1.11
76 | Fc1ccc2[nH]c3c(N4CCN(Cc5ccc6c(c5)OCO6)CC4)ncnc3c2c1 | 1.38
77 | Cc1cc(NC(=O)c2cnn3cccnc23)n(-c2ccccc2)n1 | 1.13
78 | Cn1nnnc1SCc1cc(=O)[nH]c2ccccc12 | 1.06
79 | Cc1nc2ccc(NC(=O)N3CCC(c4ccccc4)C3)cc2nc1C (stereo not given) | 2.93 (active)
80 | COC(=O)COc1ccc2oc(=O)cc(C)c2c1 | 2.31 (active)
81 | Cc1noc(C)c1CSc1nnc2ccc3ccccc3n12 | 1.17
82 | O=C(COc1ccc2c3c(c(=O)oc2c1)CCC3)NC1CCCCC1 | 2.13 (active)
83 | Cc1noc(C)c1COC(=O)Cn1c(C)nc2ccccc21 | 1.09
84 | CC(=O)c1sc2nc(SCC(=O)N3CCCCC3)[nH]c(=O)c2c1C | 2.68 (active)
85 | CCOC(=O)c1cc2occc2n1CC(=O)NC1CCC(C)CC1 (stereo not given) | 1.03
86 | CCOC(=O)CN1C(=O)C(O)(CC(=O)c2ccccn2)c2ccccc21 (stereo not given) | 1.04
87 | COc1cccc(N2CCN(C3CC(=O)N(c4ccc(Cl)cc4)C3=O)CC2)c1 (stereo not given) | 1.12
88 | O=c1c(-c2ccccc2)coc2c(CN3CCOCC3)c(O)ccc12 | 2.45 (active)
89 | COc1ccc2oc(=O)c(C(=O)N3CCCc4ccccc43)cc2c1 | 1.09
90 | COc1ccc(-c2cc(C(F)(F)F)n3nc(C(=O)N4CCOCC4)c(Cl)c3n2)cc1 | 1.17
91 | CN1CCN(S(=O)(=O)c2ccc3[nH]cc(C(=O)O)c(=O)c3c2)CC1 | 2.17 (active)
92 | CC(Cc1cccs1)NC(=O)NC1CCCCC1 (stereo not given) | 1.06
93 | CCC(=O)Nc1ccc(C(=O)Nc2ccc3c(c2)C(=O)N(CC2CCCO2)C3=O)cc1 (stereo not given) | 1.59
94 | COc1ccc(C(=O)Nc2cccnc2)cc1C(=O)Nc1cccnc1 | 1.05
95 | C=CCc1cccc2cc(C(=O)OCC)c(=O)oc12 | 1.21
